Active and inactive are the calls of the source. The calls were made as follows: active = hit-call score of the fitted dose curve at least 0.9, where 1 is the maximum; inactive = score below 0.9.
What was measured:
[1] = molecular target: Hypoxia-inducible factor 1-alpha (Homo sapiens) (UniProt Q16665); test: ATG_HIF1a_CIS: Attagene CIS-FACTORIAL HepG2 Assay for human Hypoxia Inducible Factor 1 (HIF1A) (AID 2282951); conditions: HepG2 Attagene cis-factorial HIF1a reporter transcription; actives raise or lower the signal
Summary of the method: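 HepG2 cells transiently transfected with multiple cis-regulated reporter transcription units measure endogenous transcription factor activity. After 24 h exposure, reporter mRNA is quantified by RT-PCR with 6-FAM labelling, HpaI digestion and capillary electrophoresis. Bidirectional fitting against DMSO.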

[2] = molecular target: Hepatocyte nuclear factor 6 (Homo sapiens) (UniProt Q9UBC0); test: ATG_HNF6_CIS: Attagene CIS-FACTORIAL HepG2 Assay for human Hepatocyte Nuclear Factor 6 (HNF6) (AID 2282952); conditions: HepG2 Attagene cis-factorial HNF6 reporter transcription; actives raise or lower the signal
Summary of the method: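 Reporter mRNA induction or loss in HepG2 after 24 h exposure; transient cis-MRTU transfection; fragments quantified by capillary electrophoresis; bidirectional analysis, DMSO as negative control.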

[3] = ATG_MRE_CIS: Attagene CIS-FACTORIAL HepG2 Assay for human Metal Responsive Element (MRE) (AID 2282954); conditions: HepG2 MRE cis-reporter transcription, Attagene multiplex; actives raise or lower the signal
Summary of the method: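 After a 24 h chemical exposure, transiently transfected HepG2 cells yield RNA whose reporter sequences are amplified, FAM-labelled and sized by capillary electrophoresis. Curves are fitted bidirectionally relative to DMSO.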

[4] = ATG_PBREM_CIS: Attagene CIS-FACTORIAL HepG2 Assay for human Phenobarbital-responsive Enhancer Module (PBREM) (AID 2282955); conditions: HepG2 PBREM cis-reporter, Attagene multiplexed transcription; actives raise or lower the signal
Summary of the method: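 HepG2 cells transiently transfected with multiple cis-regulated reporter units measure endogenous transcription factor activity; 24 h compound exposure. Reporter mRNA quantified by RT-PCR, fluorescent labelling, HpaI digestion and capillary electrophoresis; bidirectional fit versus DMSO.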

[5] = molecular target: Paired box protein Pax-6 (Homo sapiens) (UniProt P26367); test: ATG_Pax6_CIS: Attagene CIS-FACTORIAL HepG2 Assay for human Paired Box 6 (PAX6) (AID 2282956); conditions: HepG2 CIS-FACTORIAL PAX6 reporter transcription, RNA readout; actives raise or lower the signal
Summary of the method: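 Transient MRTU transfection of HepG2 → compound exposure 24 h → TriZol RNA, oligo(dT) RT → PCR, 6-FAM primer extension, HpaI cut → capillary electrophoresis; activity fitted both directions against DMSO.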

[6] = ATG_PXRE_CIS: Attagene CIS-FACTORIAL HepG2 Assay for human Pregnane X Receptor Element (PXRE) (AID 2282957); conditions: HepG2 Attagene CIS-FACTORIAL PXRE reporter, mRNA; actives raise or lower the signal
Summary of the method: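 Transiently transfected HepG2 cells were dosed and incubated for 24 h. RNA was then isolated, DNase-treated, reverse-transcribed and reporter sequences amplified. Labeled, HpaI-digested fragments were quantified by capillary electrophoresis against DMSO.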

[7] = ATG_PPRE_CIS: Attagene CIS-FACTORIAL HepG2 Assay for human Peroxisome Proliferator-activated Response Element (PPRE) (AID 2282958); conditions: HepG2 PPRE cis-element reporter, Attagene transcription factor profiling; actives raise or lower the signal
Summary of the method: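 HepG2 cells are transiently transfected with multiplexed cis-promoter reporter units to report endogenous PPAR activity. After 24 h dosing, reporter mRNA is read by RT-PCR and capillary electrophoresis. Fitting is bidirectional against DMSO.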

[8] = ATG_RORE_CIS: Attagene CIS-FACTORIAL HepG2 Assay for human RAR-related Orphan Receptor Element (RORE) (AID 2282959); conditions: HepG2 Attagene cis-factorial RORE reporter, mRNA; actives raise or lower the signal
Summary of the method: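 HepG2 cells carrying transiently transfected cis-regulated reporter units; RORE-driven reporter mRNA quantified 24 h post-dosing by RT-PCR, 6-FAM primer extension, HpaI digestion and capillary electrophoresis. Bidirectional fit versus DMSO.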

[9] = ATG_Sox_CIS: Attagene CIS-FACTORIAL HepG2 Assay for human SRY-box transcription factor (SOX) (AID 2282960); conditions: HepG2 Attagene cis-factorial SOX reporter, mRNA; actives raise or lower the signal
Summary of the method: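 HepG2 cells transiently transfected with multiple cis-regulated reporter units, then dosed for 24 h. Reporter mRNA quantified by RT-PCR, fluorescent labelling, HpaI digestion and capillary electrophoresis; bidirectional fit versus DMSO.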

[10] = molecular target: Heat shock factor protein 1 (Homo sapiens) (UniProt Q00613); test: ATG_HSE_CIS: Attagene CIS-FACTORIAL HepG2 Assay for human Heat Shock Transcription Factor 1 (HSE) (AID 2282953); conditions: HepG2 HSE cis-reporter, Attagene RNA transcription; actives raise or lower the signal
Summary of the method: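 Endogenous transcription factor activity in transiently transfected HepG2, read as reporter mRNA by RT-PCR with fluorescent capillary electrophoresis after 24 h. Gain or loss of signal fitted versus DMSO baseline.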

Measured: AC50

Chain of Hepatocyte nuclear factor 6 (Homo sapiens) (Q9UBC0 whole entry, looked up, the tested form may be a part): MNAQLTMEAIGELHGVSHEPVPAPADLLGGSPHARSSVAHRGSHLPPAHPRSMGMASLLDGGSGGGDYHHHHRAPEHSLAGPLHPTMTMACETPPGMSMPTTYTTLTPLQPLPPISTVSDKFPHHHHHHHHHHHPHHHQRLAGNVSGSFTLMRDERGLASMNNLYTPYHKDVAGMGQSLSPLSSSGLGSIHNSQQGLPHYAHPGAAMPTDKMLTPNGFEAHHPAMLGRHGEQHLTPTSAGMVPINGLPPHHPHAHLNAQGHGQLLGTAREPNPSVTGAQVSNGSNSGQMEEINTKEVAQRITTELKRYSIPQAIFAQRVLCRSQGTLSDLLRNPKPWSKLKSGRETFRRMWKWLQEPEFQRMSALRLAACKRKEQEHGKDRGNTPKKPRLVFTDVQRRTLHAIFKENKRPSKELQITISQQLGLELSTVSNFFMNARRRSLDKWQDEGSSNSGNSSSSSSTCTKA
Chain of Hypoxia-inducible factor 1-alpha (Homo sapiens) (Q16665 whole entry, looked up): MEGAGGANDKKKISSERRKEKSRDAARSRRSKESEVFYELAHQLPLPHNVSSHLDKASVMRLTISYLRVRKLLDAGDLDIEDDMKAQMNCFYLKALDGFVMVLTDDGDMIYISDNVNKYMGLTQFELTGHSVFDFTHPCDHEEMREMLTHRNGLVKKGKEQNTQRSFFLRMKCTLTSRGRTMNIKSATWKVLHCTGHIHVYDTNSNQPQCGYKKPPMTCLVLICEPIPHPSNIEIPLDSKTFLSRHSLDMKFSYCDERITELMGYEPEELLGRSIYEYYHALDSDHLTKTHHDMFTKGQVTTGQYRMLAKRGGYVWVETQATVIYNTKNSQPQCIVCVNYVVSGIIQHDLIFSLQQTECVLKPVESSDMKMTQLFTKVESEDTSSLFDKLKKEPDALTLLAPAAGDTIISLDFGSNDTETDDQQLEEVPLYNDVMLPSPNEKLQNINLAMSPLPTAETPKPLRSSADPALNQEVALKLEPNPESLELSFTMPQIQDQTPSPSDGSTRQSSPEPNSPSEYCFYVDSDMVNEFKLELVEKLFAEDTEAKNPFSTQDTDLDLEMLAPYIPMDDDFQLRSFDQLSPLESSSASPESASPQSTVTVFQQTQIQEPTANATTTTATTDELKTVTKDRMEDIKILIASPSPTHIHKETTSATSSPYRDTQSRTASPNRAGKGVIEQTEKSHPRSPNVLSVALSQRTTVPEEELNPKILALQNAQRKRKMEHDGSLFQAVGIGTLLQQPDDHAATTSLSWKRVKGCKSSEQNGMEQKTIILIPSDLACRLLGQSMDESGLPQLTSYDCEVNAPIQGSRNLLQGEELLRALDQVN
Chain of Paired box protein Pax-6 (Homo sapiens) (P26367 whole entry, looked up): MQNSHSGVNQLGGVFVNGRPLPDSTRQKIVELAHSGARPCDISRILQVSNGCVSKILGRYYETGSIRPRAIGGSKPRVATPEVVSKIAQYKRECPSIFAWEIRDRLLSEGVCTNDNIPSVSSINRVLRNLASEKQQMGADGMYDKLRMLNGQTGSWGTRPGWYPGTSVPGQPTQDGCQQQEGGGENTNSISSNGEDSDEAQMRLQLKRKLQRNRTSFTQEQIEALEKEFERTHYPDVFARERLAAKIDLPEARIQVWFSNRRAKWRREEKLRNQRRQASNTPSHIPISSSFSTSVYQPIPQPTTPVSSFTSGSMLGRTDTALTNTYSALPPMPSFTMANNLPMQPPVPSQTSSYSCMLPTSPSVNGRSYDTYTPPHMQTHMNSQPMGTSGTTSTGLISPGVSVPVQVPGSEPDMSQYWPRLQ
Chain of Heat shock factor protein 1 (Homo sapiens) (Q00613 whole entry, looked up): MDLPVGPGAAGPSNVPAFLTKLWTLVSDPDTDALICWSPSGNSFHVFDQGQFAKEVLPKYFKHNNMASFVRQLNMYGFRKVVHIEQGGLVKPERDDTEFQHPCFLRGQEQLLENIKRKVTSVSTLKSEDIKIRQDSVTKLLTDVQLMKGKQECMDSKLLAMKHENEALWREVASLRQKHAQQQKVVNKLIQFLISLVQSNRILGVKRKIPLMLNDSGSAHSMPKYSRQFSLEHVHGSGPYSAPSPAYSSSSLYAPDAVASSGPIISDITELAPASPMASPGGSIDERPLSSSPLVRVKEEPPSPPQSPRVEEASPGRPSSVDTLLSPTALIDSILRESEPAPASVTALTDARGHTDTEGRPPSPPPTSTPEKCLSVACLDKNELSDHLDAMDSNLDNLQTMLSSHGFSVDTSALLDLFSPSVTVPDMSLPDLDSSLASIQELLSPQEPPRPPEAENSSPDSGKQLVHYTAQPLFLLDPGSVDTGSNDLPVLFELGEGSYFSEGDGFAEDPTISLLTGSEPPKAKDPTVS

Cc1ccc(OP(=O)(Oc2ccc(C)cc2C)Oc2ccc(C)cc2C)c(C)c1
inactive: [1] | [4] | [5] | [7] | [8] | [9]
active: [2] 25.4 µM | [3] 2.33 µM | [6] 0.181 µM

O=C(Nc1ccc(Br)cc1)c1cc(Br)cc(Br)c1O
inactive: [1] | [2] | [8] | [9]
active: [10] 132 µM | [3] 13.3 µM | [5] 93.2 µM | [6] 3.75 µM | [7] 5.26 µM

CCN(N=O)C(N)=O
inactive: [1] | [2] | [10] | [3] | [5] | [6] | [7] | [8] | [9]

O=C(CBr)c1ccc(O)cc1
inactive: [1] | [2] | [10] | [3] | [5] | [6] | [8]

Cc1cc(C(F)(C(F)(F)F)C(F)(F)F)ccc1NC(=O)c1cccc(I)c1C(=O)NC(C)(C)CS(C)(=O)=O
active: [6] 0.633 µM
inactive: [1] | [2] | [3] | [4] | [5] | [7] | [8] | [9]

N#Cc1ccccc1Cl
inactive: [1] | [2] | [10] | [3] | [5] | [7] | [8] | [9]
active: [6] 26.4 µM

CCN(CC)C(=O)C(Cl)=C(C)OP(=O)(OC)OC
active: [6] 11.3 µM
inactive: [1] | [2] | [10] | [3] | [5] | [7] | [9]

CC1CC(=O)O1 (stereo not drawn)
active: [1] 88 µM
inactive: [2] | [10] | [3] | [5] | [6] | [7] | [8] | [9]

CCOP(=O)(OCC)SCCSCC
inactive: [1] | [2] | [10] | [3] | [5] | [8] | [9]
active: [6] 57.2 µM

CC(=O)CN(CC(C)=O)N=O
inactive: [1] | [2] | [10] | [3] | [5] | [6] | [7] | [8] | [9]

Oc1cc(Cl)c(Cl)cc1Cl
inactive: [1] | [2] | [10] | [9]
active: [3] 63 µM | [5] 54 µM | [6] 25.8 µM | [8] 46.2 µM

O=C(Cl)OCCOCCOC(=O)Cl
inactive: [1] | [2] | [3] | [4] | [5] | [6] | [8]

CCCCN(CCCC)C(=S)S
active: [1] 100 µM | [2] 100 µM | [3] 112 µM | [5] 100 µM | [6] 25.1 µM | [9] 50.1 µM
inactive: [8]

Reference: PubChem BioAssay (EPA / NIEHS)
